AMA1-RON2 inh: qHTS for Inhibitors of AMA1-RON; Towards Development of Antimalarial Drug Lead: Primary Screen; AID 720542, 2013; 360,000 tested, 0.2% active; Plasmodium falciparum AMA1 (3D7) - RON2 peptide interaction; AlphaScreen AMA1-biotinylated RON2 peptide binding; Potency, µM (titrated, usually from 58.2 µM), for inactives: at the top dose activity change, negative = inhibition, hits mostly inhibitors;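 also: 0% = vehicle wells and -100% = peptide control; nearly all actives have a fitted effect of over 45% in size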
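AMA1 (3D7) with his tag at 25 nM final met compounds first, then biotinylated RON2 peptide at 25 nM; detection used donor plus acceptor beads, 10 µg/mL apiece, read by AlphaScreen after 30 min at room temperature.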
RE007 growth inh: qHTS Assay for Inhibitors of the HIV-1 protein Vpr. S. pombe RE007 Vpr strain, BacTiter-Glo ATP luminescence, 24 h. Potency, µM (series often up to 92.2 µM), for the others: at the highest dose activity change, negative = less growth, most hits filed as inhibitors. 360,000 tested, 0.21% active; active = well fitted falling curve with a large enough effect; inconclusive = small, poorly fitted or top-dose-only effect; inactive = no such curve, though single readings can be large or run the other way; also: nearly all actives have a fitted effect of over 50% in size
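Fission yeast strain RE007, carrying one chromosomally integrated HIV-1 vpr copy, was seeded at OD 0.01 in PMG+AL medium with 23 nL pinned compound. After 24 h at 30 °C and 99% humidity, viability was read by BacTiter-Glo luminescence.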
Vaccinia mCherry: qHTS for Stage-Specific Inhibitors of Vaccinia Orthopoxvirus: mCherry Reporter Primary qHTS; Vaccinia virus mCherry reporter infection, fluorescence; Potency, µM (series often up to 36.5 µM), inactives show top-dose activity change, negative = inhibition, actives largely listed as inhibitors; 310,000 tested, 0.63% active; AID 720579, 2013; calls by dose curve; tested in A549 cells; also: nearly all actives have a fitted effect of over 35% in size
VACV Venus inh: qHTS for Stage-Specific Inhibitors of Vaccinia Orthopoxvirus: Venus Reporter Primary qHTS; Vaccinia virus Venus reporter expression, fluorescence; Potency, µM (series often up to 36.5 µM), without a hit: top-dose activity change, negative = inhibition, hits mostly inhibitors; 330,000 tested, 0.46% active; AID 720580, 2013; calls by dose curve; tested in A549 cells; also: nearly all actives have a fitted effect of over 30% in size
TbPYK inhibitor: qHTS of Trypanosoma Brucei Inhibitors; AID 624173, 2012; pyruvate kinase (Trypanosoma brucei), Q57TT1; TbPYK enzyme, Kinase-Glo Plus ATP luminescence, 45 min; 410,000 tested, 0.12% active; Potency, µM (doses to about 76.8 µM), without a hit: at the top dose activity, negative = inhibition, actives largely listed as inhibitors; also: nearly all actives have a fitted effect of over 50% in size
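Screened from lowest to highest concentration, compounds were pinned into TbPYK/substrate mixtures, and ADP (130 uM final) was added. Plates sat at room temperature for 45 min prior to Kinase-Glo Plus detection by luminescence.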
LmPK inh: qHTS Assay for Inhibitors of Leishmania Mexicana Pyruvate Kinase (LmPK); Potency, µM (titrated, usually from 57.5 µM), inactives show at the top dose activity change, negative = inhibition, hits mostly inhibitors; purified LmPK, Kinase-Glo ATP luminescence, 1 h; 290,000 tested, 0.37% active; Q27686
Target sequence (Q27686 whole entry, looked up): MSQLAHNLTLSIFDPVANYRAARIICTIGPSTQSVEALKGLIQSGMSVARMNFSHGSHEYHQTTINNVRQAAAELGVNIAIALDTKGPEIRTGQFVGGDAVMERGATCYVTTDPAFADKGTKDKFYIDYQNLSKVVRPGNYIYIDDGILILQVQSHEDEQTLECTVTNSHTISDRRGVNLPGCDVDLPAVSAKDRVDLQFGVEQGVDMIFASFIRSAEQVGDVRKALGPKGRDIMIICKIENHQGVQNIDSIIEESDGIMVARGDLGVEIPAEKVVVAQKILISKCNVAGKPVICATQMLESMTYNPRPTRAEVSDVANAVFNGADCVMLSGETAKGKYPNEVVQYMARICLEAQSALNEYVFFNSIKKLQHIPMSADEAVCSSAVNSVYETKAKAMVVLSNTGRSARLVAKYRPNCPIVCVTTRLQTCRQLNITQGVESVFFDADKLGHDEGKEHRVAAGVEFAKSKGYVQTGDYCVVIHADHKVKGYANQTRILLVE
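Kinase-Glo luminescence read after 1 h RT reaction of 0.1 nM LmPK with 0.5 mM PEP and 0.1 mM ADP. Activity scaled between uninhibited and enzyme-free controls.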
Active calls of the source: *; i = inactive; u = inconclusive; x = not tested or not shown; + = active, no number; [ ] = another dose, or the depositor's remark. An excerpt weighted towards active compounds, which were near 1.3% of everything screened. Unless noted, calls follow the shape of the dose curve; as a rule, active = well fitted curve in the direction sought with a large enough effect; inconclusive = small, poorly fitted or top-dose-only effect, or another doubt; inactive = no such curve, though single readings can be large; an effect the other way counts as inactive or inconclusive. Unless noted, % is scaled to controls: 0 for no effect and ±100 for the full control effect; potency is read from the fitted curve at half-maximal effect.

SMILES	AMA1-RON2 inh	RE007 growth inh	Vaccinia mCherry	VACV Venus inh	TbPYK inhibitor	LmPK inh
COc1ccc(/C=C\C(=O)O[C@@H]2C(O)C(O[C@@H]3OC(C)[C@H](O[C@@H]4OCC(O[C@H]5O[C@H](CO)[C@@H](O)C(O)C5O)C(O)C4O)C(O)C3O)[C@H](OC(=O)[C@]34CCC(C)(C)C[C@@H]3C3=CCC5[C@@]6(C)CC(O)C(O[C@@H]7OC(CO)C(O)[C@H](O)[C@H]7O)[C@@](C)(C(=O)O)C6CC[C@@]5(C)[C@]3(CO)CC4)O[C@H]2C)cc1 (some centres undefined)	7%	u	u	11µM*	1%	x
COc1cccc(-c2cc3c(c(OC)c2)OCCN(Cc2cccn2-c2ccccn2)C3)c1	x	x	-16%	-1%	x	x
CC[C@H]1CN2CCc3cc(OC)c(OC)cc3C2C[C@@H]1C[C@H]1NCCc2cc(OC)c(OC)cc21 (some centres undefined)	-15%	-18%[18.4 µM]	0.5µM*	0.89µM*	-3%	x
Cc1ccc(C=C2C(=O)c3ccccc3C2=O)s1	u	u	2%	7%	-28%	13µM*
C[C@@H]1C[C@@H]2OC(=O)[C@]3(C)[C@H]2[C@@H](OC3(C)O)[C@]2(C)C(=O)C=C[C@H]12 (some centres undefined)	-1%	4%	-13%	u	4%	1%
COc1ccc(Cl)cc1NC(=O)c1cnc2n(c1=O)CCS2	5%	5%	2.2µM*	u	-2%	0%
Oc1ccc(/C=N/Nc2nccnc2Cl)cc1	-2%	u	-19%	-6%	u	5µM*
COc1cccc(/C=N/NC(=O)c2ccc(-c3ccccc3)cc2)c1O	57%	32%	4.5µM*	u	-2%	2%
O=C1CC[C@@H](CN(Cc2cccnc2)C2CCN(c3ccc(NC(=O)c4cnccn4)cc3)CC2)N1	x	x	i	2%	x	x
CCCOc1ccc(N2C(=O)CC(NCc3ccc(S(N)(=O)=O)cc3)C2=O)cc1 (centres undefined)	4%	-3%	-10%	-8%	2%	11%
COc1ccc(OC)c(C2CC(=O)N3CN(c4cccc(Cl)c4C)CSC3=C2C#N)c1 (centres undefined)	1%	1%	51%	6%	3.5µM*	-2%
COc1ccc([C@@]23Oc4cc(OC)cc(OC)c4[C@]2(O)[C@H](O)[C@H](C(=O)N(C)C)[C@H]3c2ccccc2)cc1	19%	-30%	+	0.0001µM*	2%	x
COc1ccc(CSCCc2n[nH]c(=S)n2-c2ccccc2)cc1C	47%	8%	u	-20%	u	1%
CN1C2CCC1/C(=C\c1ccc(F)cc1)C(=O)/C2=C/c1ccc(F)cc1	-18%	-5%	-12%	-4%	-9%	2%
Cc1no[n+]([O-])c1COc1ccc(/C=N/n2nnnc2N)cc1	11%	-3%	14µM*	u	-3%	-3%
C=CCn1c(SCC(=O)Nc2sccc2C(N)=O)nc2sc(CC)cc2c1=O	-3%	11%	x	10µM*	-7%	0%
COc1ccccc1C(=O)N[C@@H]1c2ccccc2C2(CCN(Cc3ccc4c(c3)OCO4)CC2)[C@H]1O	x	x	-28%	-18%	x	x
C/C(=N/Nc1nc(-c2ccccc2)cc(-c2ccc(F)cc2)n1)c1cccc(N)c1	36%	3%	22µM*	u	-10%	-7%
Cc1ccc(NC(=O)c2cc(N3C(=O)C=CC3=O)ccc2N2CCOCC2)cc1	3%	8.9µM*	-3%	-6%	22µM*	38%
COC(=O)CCC(=O)OC1(C)C(=O)C=C2C=C(C3CC3)N(c3ccc(OC)cc3)C=C2C1=O (centres undefined)	x	x	x	x	x	-7%[11.5 µM]
CCN(CC)S(=O)(=O)c1cccc(-c2nnc(SCc3nc4ccccc4s3)o2)c1	7%	0%	x	28µM*	-8%	-1%
O=C(C[C@H]1C[C@H](C(=O)N2CCOCC2)[C@@]2(CCC3CCCC3)c3[nH]c4cc(-c5ccco5)ccc4c3CCN2C1=O)NCCN1CCOCC1	-27%	5%	u	u	-1%	x
O=C1[O][Sb-]23[O]C(=O)C([O]2)C2[O][Sb-]4([O]C(=O)C([O]4)C1[O]3)[O]C2=O	x	x	x	x	3%	x
O=C(CSc1n[nH]c(-c2ccccn2)n1)Nc1ccccc1	-91%	19%	7.9µM*	-24%	-3%	-5%
Cc1ccn2c(NC3CCCCC3)c(-c3cccc(SC4CCCCC4)c3)nc2c1	-6%	-24%	u	u	-10%	x
CC(C)(C)NC(=O)C[C@H]1C[C@H](C(=O)N2CCOCC2)[C@@]2(CCC3CCCC3)c3[nH]c4cc(-c5ccco5)ccc4c3CCN2C1=O	-17%	7%	u	10µM*	0%	x
COc1cccc(C(=O)N(Cc2cc3ccc(C)cc3nc2N(C)C)C2CC2)c1OC	x	x	-16%	-4%	x	x
O=C(O)c1ccc(N2C(=O)/C(=C/C=C/c3ccccc3)SC2=S)cc1	7%	-16%	x	x	-17%	3%

Assay outcomes from PubChem.
